According to PubChem BioAssay AID1159580 (chemical genetic matrix, 2015):
“And” between values parts separate entries of the source, which are not always exact repeats. Identical values can stand only once. Among all 5,500 compounds or so, about 2,000 (36%) were called active. About 18% were inconclusive and are not listed. Rule as the data show it: active = normalized growth mostly below about 0.91 (no sharp cut-off); inconclusive = no clear call, values can overlap the other calls; inactive = mostly above about 0.92. The list shows a part of the results.

Test: chemical genetic growth profiling, strain panel (AID 1159580);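 also: tested at 20 µM; growth read once vehicle control cultures reached saturation at 30 °C; 1 = growth at the plate median or of vehicle wells; lower values mean less growth of the strain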
Conditions: S. cerevisiae deletion strains, growth OD

Measured: normalized growth

CCN(CC)CCNc1ccc(CO)c2sc3ccccc3c(=O)c12
inactive: locus YAL013W, strain DEP1, active compounds read low 1.01 | locus YAL021C, strain ccr4, active compounds read low 0.994 | locus YAL026C, strain drs2, active compounds read low 0.999 | locus YAL030W, strain snc1, active compounds read low 1.01 | locus YBL061C, strain skt5, active compounds read low 1 | locus YBR009C, strain hhf1, active compounds read low 1.01 | locus YBR021W, strain FUR4, active compounds read low 0.955 | locus YBR023C, strain chs3, active compounds read low 1 | locus YBR171W, strain sec66, active compounds read low 1.02 | locus YBR229C, strain ROT2, active compounds read low 1 | locus YBR231C, strain swc5, active compounds read low 1 | locus YBR279W, strain paf1, active compounds read low 1 | locus YCL011C, strain gbp2, active compounds read low 1 | locus YCL016C, strain dcc1, active compounds read low 1 | locus YCL029C, strain bik1, active compounds read low 1.01 | locus YCL069W, strain vba3, active compounds read low 1.01 | locus YCR088W, strain abp1, active compounds read low 1.01 | locus YDL005C, strain med2, active compounds read low 1.01 | locus YDL035C, strain GPR1, active compounds read low 0.992 | locus YDL040C, strain nat1, active compounds read low 0.993 | locus YDL074C, strain BRE1, active compounds read low 0.948 | locus YDL101C, strain DUN1, active compounds read low 0.979 | locus YDL134C, strain PPH21, active compounds read low 0.996 | locus YDL185W, strain tfp1, active compounds read low 1 | locus YDL192W, strain arf1, active compounds read low 1.01 | locus YDR001C, strain nth1, active compounds read low 1.01 | locus YDR069C, strain doa4, active compounds read low 1.01 | locus YDR101C, strain arx1, active compounds read low 1 | locus YDR137W, strain rgp1, active compounds read low 0.894 | locus YDR150W, strain NUM1, active compounds read low 1 | locus YDR159W, strain sac3, active compounds read low 1 | locus YDR162C, strain NBP2, active compounds read low 0.969 | locus YDR195W, strain ref2 1.07 | locus YDR297W, strain sur2, active compounds read low 1.01 | locus YDR318W, strain mcm21, active compounds read low 1 | locus YDR334W, strain swr1, active compounds read low 1 | locus YDR335W, strain msn5, active compounds read low 1.02 | locus YDR388W, active compounds read low 1.01 | locus YDR392W, strain spt3, active compounds read low 0.999 | locus YDR502C, strain sam2, active compounds read low 0.961 | locus YEL003W, strain gim4, active compounds read low 1.01 | locus YEL037C, strain rad23, active compounds read low 1.01 | locus YEL061C, strain CIN8 (second series), active compounds read low 0.999 | locus YEL061C, strain CIN8, active compounds read low 0.999 | locus YER015W, strain faa2, active compounds read low 1 | locus YER016W, strain bim1, active compounds read low 0.99 | locus YER110C, active compounds read low 1.02 | locus YER111C, strain swi4, active compounds read low 1 | locus YER155C, strain BEM2 (second series), active compounds read low 0.972 | locus YER155C, strain BEM2, active compounds read low 1.03 | locus YER167W, strain BCK2, active compounds read low 1 | locus YFR010W, strain ubp6, active compounds read low 0.999 | locus YGL078C, strain dbp3, active compounds read low 1.01 | locus YGL086W, strain mad1, active compounds read low 1 | locus YGL167C, strain pmr1, active compounds read low 1.01 | locus YGL173C, strain kem1, active compounds read low 1.01 | locus YGL227W, strain vid30, active compounds read low 0.989 | locus YGL240W, strain doc1, active compounds read low 1.01 | locus YGL248W, strain PDE1, active compounds read low 1 | locus YGL253W, strain hxk2, active compounds read low 1.01 | locus YGR078C, strain PAC10, active compounds read low 0.975 | locus YGR135W, strain pre9, active compounds read low 0.971 | locus YGR229C, strain SMI1, active compounds read low 0.998 | locus YGR252W, strain gcn5, active compounds read low 0.918 | locus YHR013C, strain ard1, active compounds read low 1.01 | locus YHR027C, strain rpn1, active compounds read low 1.01 | locus YHR030C, strain SLT2, active compounds read low 1.01 | locus YHR079C, strain IRE1 (second series), active compounds read low 1.01 | locus YHR079C, strain IRE1, active compounds read low 1.01 | locus YHR094C, strain hxt1, active compounds read low 1.02 | locus YHR129C, strain ARP1, active compounds read low 0.995 | locus YHR142W, strain chs7, active compounds read low 1.01 | locus YHR200W, strain rpn10, active compounds read low 1.02 | locus YIL066C, strain RNR3, active compounds read low 0.968 | locus YIL073C, strain SPO22, active compounds read low 1.18 | locus YIL125W, strain kgd1, active compounds read low 1.01 | locus YIR030C, strain dcg1, active compounds read low 1.02 | locus YJL092W, strain hpr5, active compounds read low 1 | locus YJL095W, strain BCK1 (second series), active compounds read low 1.01 | locus YJL095W, strain BCK1, active compounds read low 0.952 and 1.02 | locus YJL115W, strain asf1, active compounds read low 1.03 | locus YJL129C, strain trk1, active compounds read low 1 | locus YJL134W, strain LCB3, active compounds read low 1 | locus YJL154C, strain vps35, active compounds read low 1.01 | locus YJL164C, strain tpk1, active compounds read low 1.01 | locus YJL166W, strain qcr8, active compounds read low 1.02 | locus YJL168C, strain set2, active compounds read low 1.02 | locus YJL187C, strain SWE1 (second series), active compounds read low 0.986 | locus YJL187C, strain SWE1, active compounds read low 1 | locus YJR043C, strain POL32, active compounds read low 1 | locus YJR066W, strain TOR1, active compounds read low 0.949
